The supplement of paper PMC7156485

These compounds were tested on HCC1569 (assay: H1.0 immunofluorescence intensity relative to DMSO (% of DMSO); higher = stronger H1.0 induction, active = 140 or more). Conditions: concentration: 10 µM; 24 h.
In short: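 Using 384-well plates with 800 cells per well in RPMI plus 10% FBS, HCC1569 and TDF cells were exposed to compounds at 10 µM, in triplicate, for 24 h at 37 °C. Imaging of six fields per well at ×10 followed H1.0 and DAPI staining. The reported quantity, H1.0 nuclear intensity or cell number, is a median of replicates given as percent of the plate control, and HCC1569 values were smoothed for positional effects.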
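Note: TDF is a line of transformed human dermal fibroblasts of mesenchymal origin.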

Row | Structure (SMILES) | H1.0 immunofluorescence intensity
1 | O=[N+]([O-])c1cccc2c(Br)[nH]nc12 [3-Bromo-7-nitroindazole] | 91.9 (inactive)
2 | CCOC(=O)CN1C(=O)c2ccc3c4c(ccc(c24)C1=O)C(=O)N(CC(=O)OCC)C3=O | 100 (inactive)
3 | CCCCCC=CCC(O)C=CC=CCCC(=O)O [Tetranor-12(R)-HETE] | 102 (inactive)
4 | COc1cc2nc(N(C)CCCNC(=O)C3CCCO3)nc(N)c2cc1OC (stereo not drawn) [Alfuzosin] | 102 (inactive)
5 | Cl.NC(N)=NC(N)=Nc1cccc(Cl)c1 [1-(m-Chlorophenyl)-biguanide hydrochloride] | 97.1 (inactive)
6 | COc1ccc2c(c1)c(CC(=O)OCC(=O)O)c(C)n2C(=O)c1ccc(Cl)cc1 [Acemetacin] | 104 (inactive)
7 | O=C(O)CCc1nc(-c2ccccc2)c(-c2ccccc2)o1 [Oxaprozin] | 97.7 (inactive)
8 | O=c1cc(-c2ccc(O)cc2)oc2cc(O)cc(O)c12 [Apigenin] | 99.9 (inactive)
9 | OCCn1cc(-c2cnc3nnn(Cc4ccc5ncccc5c4)c3n2)cn1 | 99.8 (inactive)
10 | CC1(COc2ccc(CC3SC(=O)NC3=O)cc2)CCCCC1 (stereo not drawn) [Ciglitizone] | 90.5 (inactive)
11 | COc1cc2ncnc(Nc3cccc(Cl)c3)c2cc1OC [Tyrphostin AG 1478] | 119 (inactive)
12 | NC(=O)Nc1sc(-c2ccc(F)cc2)cc1C(N)=O [IKK-2 Inhibitor IV] | 186 (active)
13 | Cl.O.O=C(O)CN(CCN(CC(=O)O)Cc1ccccc1O)Cc1ccccc1O | 90.1 (inactive)
